According to PubChem BioAssay (NCI):
This is part of a sample that, as a whole, favours compounds with a hit. Of some 79,000 tested, about 15% had one in any assay. Values without a mark were called inactive. Calls of active or inactive are those of the source. Rule as the data show it: active = growth inhibition above about 70%; inactive = the rest.

Assay: NCI Yeast Anticancer Drug Screen. Data for the rad50 strain (AID 155);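 also: 0% = growth of vehicle-only cultures of the same strain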
Details: S. cerevisiae rad50 strain growth inhibition; at 50.0 µM; stronger effect = higher value
Experimental: Growth inhibition of yeast strains with defined genetic alterations is measured as a screen for potential anti-cancer activity. Selected strains with alterations in DNA damage repair or cell cycle control were exposed to compounds and growth inhibition was measured relative to vehicle treated controls. The strain used in this assay is rad50

**Q.** For `CN(C)c1ccc(C=Nc2ccc3c(c2)C(N2CCOCC2)c2ccccc2-3)cc1` (stereo not given), which growth inhibition is on record?
**A.** -14.7%

**Q.** With `ClC1(c2ccccc2)c2ccccc2C(Cl)(c2ccccc2)c2ccccc21` (stereo not given) as the compound, how does the growth inhibition read?
**A.** 17.9%

**Q.** For `Cc1ccc(NC(=O)N2CC2C)cc1NC(=O)N1CC1C` (stereo not given), which growth inhibition is on record?
**A.** 2.4%

**Q.** For `CC1CC(O)CC(C)(C)C1.CC1CC(O)CC(C)(C)C1.CC1CC(O)CC(C)(C)C1.CC1CC(O)CC(C)(C)C1.[Ti]` (stereo not given), which growth inhibition is on record?
**A.** 13.9%

**Q.** With `C=CCOc1c(C)cc(C)cc1C` as the compound, how does the growth inhibition read?
**A.** 5.3%

**Q.** Which growth inhibition does the source give for `NOCc1ccc(OCc2ccccc2)cc1` here?
**A.** 5.75%

**Q.** With `Cc1ccc2c(ccc3ccccc32)n1` as the compound, how does the growth inhibition read?
**A.** 59.8%

**Q.** Which growth inhibition does the source give for `Nc1nc(N)nc(-c2cc(Br)ccc2N)n1` here?
**A.** 51.6%

**Q.** With `CC(C)N(C(=S)/N=C1/SC(C)S(=O)(=O)N1C)C(C)C` (stereo not given) as the compound, how does the growth inhibition read?
**A.** -4.95%

**Q.** Which growth inhibition does the source give for `C=C(C)COc1ccc(Nc2ccccc2)cc1` here?
**A.** 5.7%

**Q.** Which growth inhibition does the source give for `O=C1c2ccccc2CN1c1ccccc1` here?
**A.** -23%

**Q.** With `O=NN(CC(=O)O)c1ccc2ccccc2c1` as the compound, how does the growth inhibition read?
**A.** 2.55%

**Q.** With `O=c1[nH]c2cccccc-2c1-c1nc2ccccc2[nH]1` as the compound, how does the growth inhibition read?
**A.** 40.6%

**Q.** For `O=C1c2ccccc2CN1c1ccc(O)cc1`, which growth inhibition is on record?
**A.** 5.65%

**Q.** Which growth inhibition does the source give for `O=C(c1ccc(Cl)cc1)C(C(c1ccccc1[N+](=O)[O-])N1CCCCC1)N1CCCCC1` (stereo not given) here?
**A.** -15.1%

**Q.** Which growth inhibition does the source give for `CC(=O)Nc1c(F)cc(F)cc1[N+](=O)[O-]` here?
**A.** -28.4%

**Q.** With `CN(C)C(=O)C1CCC(CC2CCCCC2)CC1` (stereo not given) as the compound, how does the growth inhibition read?
**A.** 99.1% (active)

**Q.** With `Cc1ccc2nc[nH]c2c1` as the compound, how does the growth inhibition read?
**A.** 0.35%

**Q.** With `O=C(NC(=O)c1cn(CCN(CCO)C(=O)NCCCCCCNC(=O)N(CCO)CCn2cc(C(=O)NC(=O)OCc3ccccc3)c(=O)[nH]c2=O)c(=O)[nH]c1=O)OCc1ccccc1` as the compound, how does the growth inhibition read?
**A.** -2.5%

**Q.** With `Cn1c2ccccc2c2c3ccc[n+](C)c3ccc21` as the compound, how does the growth inhibition read?
**A.** 8%

**Q.** Which growth inhibition does the source give for `CC1(C)CC2(CC3(C1)SCCS3)SCCS2` here?
**A.** -11.2%

**Q.** With `O=C1c2cccnc2-c2ncccc21` as the compound, how does the growth inhibition read?
**A.** 16.3%

**Q.** With `O=C1CCCc2ccc3c(c21)CC1(Cc2ccccc2C1)C3` as the compound, how does the growth inhibition read?
**A.** -7.05%

**Q.** Which growth inhibition does the source give for `CN(C)c1ccccc1C(=O)N/N=C\c1ccc(O)c(O)c1` here?
**A.** 17.6%

**Q.** With `CCN(CC)CCC(CCN(CC)CC)(COC(=O)c1ccc([N+](=O)[O-])cc1)c1ccccc1` as the compound, how does the growth inhibition read?
**A.** 19.7%

**Q.** With `Cc1ccc(S(=O)(=O)N2CCC(C(=O)O)(c3ccccc3)CC2)cc1` as the compound, how does the growth inhibition read?
**A.** -14.9%

**Q.** With `COc1cc(NCCCCCNC(C)C)c2ncccc2c1` as the compound, how does the growth inhibition read?
**A.** 48.9%

**Q.** With `COC(=O)C(Cc1cn(C(C)=O)c2ccccc12)P(=O)(OC)OC` (stereo not given) as the compound, how does the growth inhibition read?
**A.** -13.3%

**Q.** With `COC(=O)NN/C=C(\C=Nc1ccccc1)[N+](=O)[O-]` as the compound, how does the growth inhibition read?
**A.** -0.25%

**Q.** Which growth inhibition does the source give for `COC(=O)C(/C(=N/N)C(=O)Nc1cc(Cl)ccc1Cl)c1nc2ccc([N+](=O)[O-])cc2[nH]c1=O` (stereo not given) here?
**A.** -10.6%

**Q.** With `CC1[C@@H]2CC=C3[C@H]4CCC5Cc6nc7c(nc6C[C@@]5(C)C4CC(=O)[C@]32CO[C@]12OC(C)(C)CC2O)CC1CC[C@@H]2C3=C[C@H]4O[C@@]5(O[C@@](C)(CO)C[C@@H]5O)C(C)[C@@]4(O)[C@]3(C)[C@@H](O)CC2[C@]1(C)C7` (stereo not given in full) as the compound, how does the growth inhibition read?
**A.** 37.5%

**Q.** With `O=[N+]([O-])c1ccc(-c2cc3ccccc3nc2Cl)cc1` as the compound, how does the growth inhibition read?
**A.** 15.4%

**Q.** For `N#C/C(=C/c1cccnc1)C(=O)c1ccccc1`, which growth inhibition is on record?
**A.** -6.1%

**Q.** Which growth inhibition does the source give for `FC(F)(F)c1ccc(C(Nc2nncs2)Nc2nncs2)cc1` here?
**A.** -6.9%

**Q.** Which growth inhibition does the source give for `COC(=O)c1c2c(C)ccc(C)c2nc2c(C)ccc(C)c12` here?
**A.** -5.6%

**Q.** With `CCC(C)NC(=O)c1ccccc1C` (stereo not given) as the compound, how does the growth inhibition read?
**A.** 6.25%

**Q.** With `CN(N=O)C(=O)NC(CCCCNC(=O)OCc1ccccc1)C(=O)OCc1ccccc1` (stereo not given) as the compound, how does the growth inhibition read?
**A.** 5.95%

**Q.** For `CCCC(CCC)(CCC)CCN(C)C`, which growth inhibition is on record?
**A.** -6.85%

**Q.** For `CNCCCc1cc(-c2ccc([N+](=O)[O-])cc2)n[nH]1`, which growth inhibition is on record?
**A.** -1.55%

**Q.** With `Nc1ccc(F)c([N+](=O)[O-])c1` as the compound, how does the growth inhibition read?
**A.** -6.05%
